The values below come from PubChem BioAssay AID489012 (National Center for Advancing Translational Sciences (NCATS), 2010).

Records with an inconclusive call do not appear. A call without a number means that no potency is given here. The source made the active and inactive calls. Calls follow the shape of the dose curve; as a rule, active = well fitted activation curve with a large enough effect; inconclusive = small, poorly fitted or top-dose-only effect; inactive = no such curve, though single readings can be large or run the other way.
Potency is read from the fitted curve at half-maximal effect.

Chain of Relaxin receptor 1 (Homo sapiens) (Q9HBX9 whole entry, looked up): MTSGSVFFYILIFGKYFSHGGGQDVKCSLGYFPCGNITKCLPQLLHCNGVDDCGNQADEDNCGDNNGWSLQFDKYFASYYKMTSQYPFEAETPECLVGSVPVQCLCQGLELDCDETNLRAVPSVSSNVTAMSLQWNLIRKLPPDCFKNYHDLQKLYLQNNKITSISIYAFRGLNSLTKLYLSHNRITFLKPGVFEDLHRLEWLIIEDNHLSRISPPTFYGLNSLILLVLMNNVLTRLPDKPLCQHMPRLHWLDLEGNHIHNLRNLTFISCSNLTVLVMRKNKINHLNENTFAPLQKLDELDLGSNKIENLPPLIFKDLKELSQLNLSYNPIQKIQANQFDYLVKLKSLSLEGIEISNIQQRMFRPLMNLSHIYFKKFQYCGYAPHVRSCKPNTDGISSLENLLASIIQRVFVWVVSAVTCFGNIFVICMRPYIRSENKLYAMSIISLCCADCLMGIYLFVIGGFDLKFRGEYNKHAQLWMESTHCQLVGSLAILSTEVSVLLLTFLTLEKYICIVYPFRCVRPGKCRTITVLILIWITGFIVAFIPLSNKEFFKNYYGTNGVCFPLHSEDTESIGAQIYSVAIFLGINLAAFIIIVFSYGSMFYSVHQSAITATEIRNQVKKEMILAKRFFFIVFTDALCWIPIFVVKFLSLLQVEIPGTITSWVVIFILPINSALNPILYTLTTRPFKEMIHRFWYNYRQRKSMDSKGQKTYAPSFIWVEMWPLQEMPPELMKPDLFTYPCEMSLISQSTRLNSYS

In this assay the target is Relaxin receptor 1 (Homo sapiens) (UniProt Q9HBX9). The experiment in a line: qHTS Assay for Agonists of the Relaxin Receptor RXFP1: RXFP1 Hit Validation. Also: nearly all actives have a fitted effect of over 65% in size.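 As to activation: cAMP rise lowers the TR-FRET signal in lysed cells with PDE4 inhibitor present.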 To be noted: HEK293T-RXFP1 cAMP TR-FRET, 30 min; series mostly up to 45 µM. From the text:
NIH Chemical Genomics Center [NCGC] NIH Molecular Libraries Probe Production Centers Network [MLPCN] MLPCN Grant: R03 MH085705-01A1 Assay Submitter (PI): Alexander Agoulnik NCGC Assay Overview: The relaxin hormone is involved in the variety of biological functions in normal tissues and diseases. The role of relaxin is well-established in female reproduction and parturition, mammary gland and endometrial development, maintenance of myometrial quiescence during pregnancy. Relaxin signaling through its G protein-coupled receptor (GPCR) RXFP1 results in ECM remodeling through regulation of collagen deposition, cell invasiveness, proliferation and overall tissue homeostasis. […] Recombinant human relaxin (rhRlx) is currently being tested in clinical trials as a protective agent in congestive heart failure, in treating severe preeclampsia, and as an anti-fibrotic agent in systemic sclerosis. Upon relaxin binding RXFP1 activation leads to the activation of adenylate cyclase (AC) via Gs. cAMP will activate PKA, which phosphorylates many signaling proteins. Thus, detection of cAMP increase is an easy and reliable indication of relaxin receptor activation. To screen for agonists of the relaxin receptor, a HEK293T cell line stably transfected with RXFP1 was used. RXFP1 activation was assayed by changes in cAMP levels as detected with a time-resolved fluorescence energy transfer (TR-FRET) cAMP detection kit.
NCGC Assay Protocol Summary: This is a cell-based assay for cAMP second messenger response to screen for agonists of the RXFP1 receptor. The assay was conducted in the presence of a PDE4 inhibitor (Ro 20174). The cells were lysed and the cAMP levels were measured with a TR-FRET cAMP kit. Presence of cAMP in the cell lysate disrupts binding between the cryptate-labeled anti-cAMP and d2-labeled cAMP pair, leading to a decrease in the TR-FRET signal. Data were normalized to the controls for basal activity (buffer only) and 100% activity (29 nM porcine relaxin). The EC50 values were determined from concentration-response data modeled with the standard Hill equation 1536-well assay protocol for the HEK293 RXFP1 cAMP assay: (1) Add 3 ul HEK293 RXFP1 cell culture. 2000 cells/well in DMEM/F12, 10% FBS, 1x Pen/Strep (dispensed offline with MultiDrop Combi). (2) Incubate 16-24 hr at 37C, 5% CO2. (3) Add 1 ul 400uM Ro20174 in DPBS, 0.05% BSA, 0.005% Tween 20. (3) Add 23 nl compounds in DMSO solution. Final concentration was 0.5 - 58 uM. (4) Incubate 30 min at 37C, 5% CO2. (5) Add 1 ul cAMP-d2 in lysis buffer (HTRF cAMP HiRange kit, CisBio). (6) Add 1 ul anti-cAMP antibody-cryptate in lysis buffer (HTRF cAMP HiRange kit, CisBio). (7) Incubate 30 min at room temperature. […]
(qHTS replaces the single test concentration by a dilution series.)
For `Nc1ncc2[nH]cnc2n1`, the Potency is 13.8 µM (active).

As for `O=C(O)c1sc2cc(Cl)ccc2c1Cl`, the Potency entry is “inactive”.

Turning to `CCNC(=O)[C@H]1O[C@@H](n2cnc3c(N)ncnc32)[C@H](O)[C@@H]1O`, the Potency was 0.308 µM (active).

As for `CCC(Oc1cc(Cl)ccc1Cl)C(=O)N1CCC2(CC1)OCCO2` (centres undefined), the Potency entry is “inactive”.
